For assay [1], the target named is Glutathione peroxidase 1 (Homo sapiens) (UniProt P07203). In words: Primary qHTS Assay for Inhibitors of Recombinant Selenoprotein Glutathione Peroxidase 1 (GPX1) (AID 1845191). Further: nearly all actives have a fitted effect of over 65% in size. On activity, negative = inhibition: on the % scale 0 is the no-effect control and ±100 the full control effect. The conditions noted are these: recombinant GPX1, GR-coupled NADPH fluorescence, 15 min; series mostly up to 27.7 µM. The method in brief:
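GPX1 10 nM, GR 100 nM, GSH 1 mM, NADPH 0.5 mM, CHP 0.5 mM (final). 30-min cpd preincubation, RT. Ex340/Em450 read t=0, t=15 min.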
(In qHTS, concentration-response curves come from the screen itself.)

Assay [2] concerns the target Phospholipid hydroperoxide glutathione peroxidase GPX4 (Homo sapiens) (UniProt P36969). The assay can be described thus: Primary qHTS Assay for Inhibitors of Recombinant Selenoprotein Glutathione Peroxidase 4 (GPX4) (AID 1845192). Further: nearly all actives have a fitted effect of over 65% in size. On activity change, negative = inhibition: on the % scale 0 is the no-effect control and ±100 the full control effect. The conditions noted are these: recombinant GPX4, GR-coupled NADPH fluorescence, 15 min; series mostly up to 27.8 µM. An outline of the steps: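 qHTS, GR-coupled: GPX4 200 nM + cpd 30 min RT → GSH 1 mM, NADPH 0.5 mM, GR 100 nM → CHP 0.5 mM start; fluor 340/450 at t0 and t15 min; no-enzyme wells as control.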

Assay [3] addresses Luciferin 4-monooxygenase (Photinus pyralis) (UniProt P08659). In words: Primary firefly luciferase (FLuc) qHTS assay for identification of artifact compounds. (AID 1845220). Further: nearly all actives have a fitted effect of over 60% in size.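 On activity change, negative = inhibition: plate controls were DMSO vehicle for no effect and no enzyme for full effect.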 The conditions noted are these: purified firefly luciferase, luminescence, 5 min; series mostly up to 54.1 µM. The method in brief: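 qHTS, 15 min compound preincubation with substrate (10 uM luciferin, 10 uM ATP) at RT, then 10 nM FLuc; 5 min; luminescence; % inhibition vs no-enzyme/DMSO controls, 4-parameter Hill fit.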

Assay [4] is described as follows: Primary fluorescence-based thiol-reactive (MSTI) qHTS assay for identification of artifact compounds. (AID 1845221). Further: nearly all actives have a fitted effect of over 65% in size. Further: potency means the concentration at half of the fitted maximal effect.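 On activity change, negative = thiol reactive: thiol-reactive compounds lower the probe fluorescence signal.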 The conditions noted are these: MSTI thiol-reactivity probe, 1 h; series mostly up to 53.8 µM. The method in brief: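 One-hour, room-temperature, dark incubation of compound with 4 uM MSTI in PBS (pH 7.4, 2% DMSO) precedes a fluorescence read at 525 nm excitation, 598 nm emission; Hill-equation fitting yields concentration-response values.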

Assay [5] concerns Nanoluciferase (engineered Oplophorus gracilirostris luciferase). The assay can be described thus: Primary Nanoluciferase (NLuc) qHTS assay for identification of artifact compounds. (AID 1845222). The conditions noted are these: NLuc-conditioned medium, Nano-Glo luminescence, 5 min; series mostly up to 54.1 µM. The method in brief: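 Luminescence read-out of secreted NLuc in S16 cell conditioned medium (1:55); compounds tested with 15 min RT preincubation, then Nano-Glo substrate 1:100, 5 min. % inhibition vs no-enzyme and DMSO controls, 4-parameter Hill fit.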

The nature of assay [6]: Primary redox qHTS assay for identification of artifact compounds. (AID 1845223).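 Further: 0% = DMSO and 100% = reference compound.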 The conditions noted are these: Amplex Red/HRP redox cycling with DTT, fluorescence; series mostly up to 53.8 µM. The method in brief:
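Redox-cycling detection via DTT (250 uM final) oxidation coupled to Amplex Red (25 uM)/HRP (250 mU/mL) in HBSS. 15 min preincubation plus 30 min after DTT, room temperature. Ex/Em 525/598 nm; 4-parameter Hill fit against DMSO and 10 uM DA3003.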

Values without a mark were called inactive. Records with an inconclusive call do not appear. The source made the active and inactive calls. The call rests on the fitted dose curve; in most records, active means well fitted curve in the direction sought with a large enough effect; inconclusive means small, poorly fitted or top-dose-only effect, or another doubt; inactive means no such curve, though single readings can be large; an effect the other way counts as inactive or inconclusive.

Phospholipid hydroperoxide glutathione peroxidase GPX4 (Homo sapiens), sequence (P36969 whole entry, looked up): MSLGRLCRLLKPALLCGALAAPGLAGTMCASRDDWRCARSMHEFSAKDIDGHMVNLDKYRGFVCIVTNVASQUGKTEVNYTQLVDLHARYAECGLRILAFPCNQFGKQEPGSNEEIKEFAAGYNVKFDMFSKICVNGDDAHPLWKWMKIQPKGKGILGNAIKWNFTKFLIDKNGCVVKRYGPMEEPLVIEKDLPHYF
Glutathione peroxidase 1 (Homo sapiens), sequence (P07203 whole entry, looked up): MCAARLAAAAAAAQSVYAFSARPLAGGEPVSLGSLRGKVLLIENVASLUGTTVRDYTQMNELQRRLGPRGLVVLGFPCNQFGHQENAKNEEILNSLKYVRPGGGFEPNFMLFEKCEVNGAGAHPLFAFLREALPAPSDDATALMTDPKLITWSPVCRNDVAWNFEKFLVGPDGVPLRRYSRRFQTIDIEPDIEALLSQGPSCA

For `CCC1OC(=O)C(C)CC(C)C(=O)/C(C)=C/C(C)C(=O)/C=C/C1(C)O` (stereo unspecified), the Potency entry in assay [1], in assay [2], in assay [3], in assay [4], in assay [5] and in assay [6] was “inactive” throughout.

As to `C=C(COC(=O)C(C)C)C1Oc2cc(C(C)=O)ccc2C1OC(=O)C(C)C` (stereo unspecified), the Potency entry in assay [1], in assay [2], in assay [3], in assay [4], in assay [5] and in assay [6] was “inactive” in each case.

Regarding `C[C@@H]1CC2OC(=O)C3=C2C(CCC3O)[C@@]12C[C@@H](c1ccoc1)OC2=O` (stereo partly specified), the Potency entry in assay [1], in assay [2], in assay [3], in assay [4], in assay [5] and in assay [6] was “inactive” throughout.

As to `COC(=O)C1=CO[C@@H](O[C@@H]2O[C@H](CO)[C@@H](O)[C@H](O)[C@H]2O)[C@H]2[C@@H]1[C@H](O)[C@H](O)[C@]2(C)O`, the Potency result in assay [1], in assay [2], in assay [3], in assay [5] and in assay [6] was “inactive” throughout. Moreover, the Potency in assay [4] is 13 µM (active).

`CC[C@H](C)[C@H](NC(=O)[C@H](Cc1ccc(O)cc1)NC(=O)[C@@H](N)C(C)C)C(=O)N[C@@H](Cc1cnc[nH]1)C(=O)N1CCC[C@H]1C(=O)N[C@@H](Cc1ccccc1)C(=O)O`: the outcome in assay [1] is “inactive [at 4.49 µM]”; in assay [3], “inactive [at 6.45 µM]”. The activity change, negative = inhibition in assay [2] was 4.63% [at 4.52 µM]. Moreover, in assay [4], the activity change, negative = thiol reactive was 19.3% [at 6.41 µM]. In addition, the activity, negative = inhibition in assay [5] is 2.76% [at 6.45 µM]. Moreover, in assay [6], the redox activity (% of DA3003) was -2.99% [at 6.41 µM].

With `COc1ccc(/C=C/C(=O)N2CCCC2)cc1`, the Potency result in assay [1], in assay [2], in assay [3], in assay [4], in assay [5] and in assay [6] was “inactive” throughout.

For the compound `CSCC1OC(n2cnc3c(N)ncnc32)C(O)C1O` (stereo unspecified), the Potency result in assay [1], in assay [2], in assay [3], in assay [4], in assay [5] and in assay [6] was “inactive” throughout.

On to `O=C(Cn1c2ccccc2c2nc3n(c(=O)c21)CCS3)N1CCCC1`, for which the Potency entry in assay [1], in assay [2], in assay [3], in assay [4] and in assay [6] was “inactive” each time.

As to `CC1(C)CC[C@]2(C(=O)O)CC[C@]3(C)C(=CCC4[C@@]5(C)C[C@@H](O)[C@H](O)[C@](C)(CO)C5CC[C@]43C)[C@@H]2[C@@H]1O` (stereo partly specified), the Potency result in assay [1], in assay [2], in assay [3], in assay [4], in assay [5] and in assay [6] was “inactive” throughout.

For the compound `COc1cc(/C=C/C(=O)OCC2OC(OC3(CO)OC(CO)C(O)C3O)C(O)C(O)C2O)ccc1O` (stereo unspecified), the Potency entry in assay [1], in assay [2], in assay [3], in assay [4], in assay [5] and in assay [6] was “inactive” throughout.

With `CC[C@@H](Nc1c(Nc2cccc(C(=O)N(C)C)c2O)c(=O)c1=O)c1ccc(C)o1`, the Potency result in assay [1], in assay [2], in assay [3], in assay [5] and in assay [6] was “inactive” in each case. In addition, the Potency in assay [4] is 2.38 µM (active).

Regarding `CC1=C2CC3C(CCC3(C)O)C(C)(O)CC2OC1=O` (stereo unspecified), the Potency result in assay [1], in assay [2], in assay [3], in assay [5] and in assay [6] was “inactive” throughout. Also, the Potency in assay [4] is 23.8 µM (active).

Consider `COc1ccc(C(=O)OC2C3C=COC(OC4OC(CO)C(O)C(O)C4O)C3C3(CO)OC23)cc1OC` (stereo unspecified), for which the Potency result in assay [1], in assay [2], in assay [3], in assay [5] and in assay [6] was “inactive” in each case. In addition, the Potency in assay [4] was 4.12 µM (active).

Turning to `COc1cc(C(CO)CO[C@@H]2O[C@H](CO)[C@@H](O)[C@H](O)[C@H]2O)ccc1O` (stereo partly specified), the Potency result in assay [1], in assay [2], in assay [3], in assay [4], in assay [5] and in assay [6] was “inactive” each time.

As for `CC(=O)OCC(Cc1ccccc1)NC(=O)C(Cc1ccccc1)NC(=O)c1ccccc1` (stereo unspecified), the Potency result in assay [1], in assay [2], in assay [3], in assay [4], in assay [5] and in assay [6] was “inactive” throughout.

Consider `Cc1cc(CNC(=O)c2cc(C(=O)NCc3ccc(F)c(C)c3)ncn2)ccc1F`, for which the Potency entry in assay [1], in assay [2], in assay [3], in assay [4], in assay [5] and in assay [6] was “inactive” in each case.

Turning to `C[C@H]1[C@H](C)CC[C@]2(C(=O)O)CC[C@]3(C)C(=CCC4[C@@]5(C)C[C@@H](O)[C@H](O)C(C)(C)C5CC[C@]43C)[C@H]12` (stereo partly specified), the Potency result in assay [1], in assay [2], in assay [3], in assay [4] and in assay [6] was “inactive” throughout.

Consider `C=C1[C@@H]2CC[C@@]3(C)[C@H](c4ccoc4)OC(=O)C[C@]13O[C@H]1CC(=O)C(C)(C)[C@H](C(O)C(=O)OC)[C@]12C` (stereo partly specified), for which the Potency entry in assay [1], in assay [2], in assay [3], in assay [4] and in assay [6] was “inactive” in each case.

As to `O=C(OC(C(F)(F)F)C(F)(F)F)N1CCN(Cc2cccc(Oc3ccccc3)c2)CC1`, the Potency entry in assay [1], in assay [2], in assay [3], in assay [4], in assay [5] and in assay [6] was “inactive” each time.

Source of the values: PubChem BioAssay (NCATS).
